PPC-1+TRAIL kill: PPC-1 cancer cell killing with TRAIL present. PPC-1 cells + TRAIL, ATPLite viability luminescence. cell killing (% activity), % at 4 µM or 5 µM. 0.41% of 220,000 active. AID 1443;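 active means cell killing above 50% in the first pass at 4 µM, then a duplicate retest at 5 µM averaging 50% or more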;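 further: plate controls were cells with TRAIL plus DMSO for no effect and medium-only wells lacking cells for full effect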
TRAIL sens C8: caspase-8 TRAIL sensitization; 1% of 360,000 active; inhibition (viability loss, TRAIL sensitization), % at 10 µM; NB7+C8 cells + TRAIL, ATPlite viability luminescence;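 active means compounds causing at least 50% loss of cell viability in the single-dose screen, relative to plate controls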
SENP7 inh: blocks the human protease SENP7; AID 434973; inhibition, % at 5 µM; 1.5% of 330,000 active; Q9BQF6; recombinant SENP7, Z-RLRGG-aminoluciferin luminescence, 40 min;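 active means inhibition above about 50% at the single test dose, limit read from the data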;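 further: plate controls were DMSO with enzyme for no effect and no enzyme buffer wells for full effect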
SENP8 block-1: blocks the human protease SENP8; inhibition, % at 10 µM; 1.2% of 330,000 active; purified SENP8, Z-RLRGG-aminoluciferin cleavage, luminescence; Q96LD8; in the data active means inhibition above about 50%
Target sequence (Q96LD8 whole entry, looked up): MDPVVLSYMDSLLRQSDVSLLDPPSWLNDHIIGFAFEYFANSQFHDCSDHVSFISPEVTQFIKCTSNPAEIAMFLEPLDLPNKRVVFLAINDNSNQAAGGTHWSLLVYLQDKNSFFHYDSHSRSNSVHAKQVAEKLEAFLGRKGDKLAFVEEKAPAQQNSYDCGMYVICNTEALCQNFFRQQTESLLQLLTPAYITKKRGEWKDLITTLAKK
SENP8 block-2: blocks human SENP8 cleavage of Nedd8 substrate. Q96LD8. recombinant SENP8, Nedd8 substrate fluorescence. inhibition, % at 20 µM. 0.64% of 360,000 active. AID 602440; in the data active means inhibition mostly above about 40%, no sharp cut-off; inactive means mostly below about 27%
SENP6 block: blocks the human protease SENP6. 1.8% of 330,000 active. AID 2599. Q9GZR1. inhibition, % at 10 µM. Recombinant SENP6 catalytic domain, aminoluciferin luminescence;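 active means inhibition above about 50% at the single tested dose, limit read from the data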;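 further: plate controls were DMSO wells with enzyme for no effect and DMSO wells lacking enzyme for full effect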
SENP8 confirm: confirmation of human SENP8 protease inhibitors; Recombinant SENP8, Z-RLRGG-aminoluciferin luminescence, 60 min; shares compounds with SENP7 inh; 40% of 6,200 active; inhibition, % at 12.5 µM; AID 488912;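 active means mean inhibition across replicates above about 50%, limit read from the data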
SENP6 confirm: human SENP6 inhibition, confirmed; 58% of 6,200 active; shares compounds with SENP7 inh; recombinant SENP6, Z-RLRGG-aminoluciferin luminescence; inhibition, % at 12.5 µM
SENP7 confirm: human SENP7 inhibition, confirmed | shares compounds with SENP7 inh | recombinant SENP7, Z-RLRGG-aminoluciferin luminescence, 40 min | inhibition, % at 12.5 µM | 69% of 6,200 active
Casp3 select: selectivity test for SENP inhibitors: human caspase-3 inhibition; shares compounds with SENP7 inh; purified caspase-3, Z-DEVD-aminoluciferin luminescence, 60 min; inhibition, % at 12.5 µM; 60% of 6,200 active;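 active means mean inhibition above about 50%, limit read from the data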;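 further: plate controls were enzyme with DMSO for no effect and wells without caspase-3 for full effect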
Target sequence (P42574 28-227 limits assumed): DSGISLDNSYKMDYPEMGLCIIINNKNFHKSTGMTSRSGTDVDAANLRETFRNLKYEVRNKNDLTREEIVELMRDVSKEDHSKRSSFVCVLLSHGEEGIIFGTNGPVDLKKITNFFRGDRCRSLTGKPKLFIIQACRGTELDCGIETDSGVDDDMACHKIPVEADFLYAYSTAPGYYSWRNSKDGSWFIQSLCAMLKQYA
SENP luc ctr: interferes with luciferase luminescence in SENP counter-screen; Pre-incubated SENP8/Z-RLRGG-aminoluciferin, luciferase luminescence interference; shares compounds with SENP7 inh; 39% of 6,200 active; AID 488919; inhibition, % at 12.5 µM;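 active means mean inhibition above about 50% when retested at one dose, limit read from the data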;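 further: plate controls were DMSO wells with completed reaction for no effect and substrate without enzyme for full effect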
Starred values were filed as active, the others as inactive. Compounds with a hit are over-represented: about 3% of the library has one in this group of screens.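 How the source made its calls, unless noted: active means mean inhibition above about 50% in the one-dose retest (limit read from the data); inactive means the rest.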

CC[C@]12c3[nH]c4ccc(Cl)cc4c3CCN1C(=O)[C@@H](CC(=O)NC/C=C(\C)CCC=C(C)C)C[C@@H]2C(=O)N1CCN(C(=O)c2ccco2)CC1 was read as TRAIL sens C8 31, SENP7 inh 7 and SENP8 block-2 -1.
For OC(c1ccc(Cl)cc1)c1ncc(-c2ccc(Oc3ccccc3)cc2)[nH]1 (stereo unspecified) the results were TRAIL sens C8 -1 and SENP8 block-2 -2.
Screening Clc1ccc2nc(N3CCCCC3)[nH]c2c1 returned PPC-1+TRAIL kill 29, TRAIL sens C8 48, SENP7 inh 52*, SENP8 block-1 27, SENP8 block-2 13, SENP6 block 59*, SENP8 confirm 48, SENP6 confirm 47, SENP7 confirm 80*, Casp3 select 72* and SENP luc ctr 59*.
`Cc1nn(-c2ccccc2)c(Cl)c1/C=N/Nc1ccc(Cl)c(C(=O)O)c1` gave PPC-1+TRAIL kill 52*, TRAIL sens C8 50, SENP7 inh 92*, SENP8 block-1 97*, SENP8 block-2 -16, SENP6 block 100*, SENP8 confirm 99*, SENP6 confirm 100*, SENP7 confirm 103*, Casp3 select 85* and SENP luc ctr 80*.
For O=c1c2c3c(sc2nc2n1CCCCC2)CCCC3 the results were PPC-1+TRAIL kill 4, TRAIL sens C8 10, SENP7 inh 33, SENP8 block-1 21, SENP8 block-2 4, SENP6 block 62*, SENP8 confirm 22, SENP6 confirm 45, SENP7 confirm 57*, Casp3 select 56* and SENP luc ctr 16.
For O=C(Nc1cccc(O)c1)c1c(O)c2ccccc2[nH]c1=O the results were TRAIL sens C8 46, SENP7 inh 86*, SENP8 block-1 62*, SENP8 block-2 -26, SENP6 block 48, SENP8 confirm 7, SENP6 confirm 50*, SENP7 confirm 78*, Casp3 select 57* and SENP luc ctr 44.
COc1ccc(S(=O)(=O)N2CCCCC2)cc1NS(=O)(=O)c1ccc(CNC(C)=O)cc1 was read as TRAIL sens C8 0, SENP7 inh -11, SENP8 block-1 -13, SENP8 block-2 14 and SENP6 block -40.
C=CCNc1nc2cc(-c3cccc(Cl)c3)sc2c(=O)n1C was read as TRAIL sens C8 10 and SENP8 block-2 -92.
For O=C(OCC(=O)N1CCCCCC1)c1ccc(F)cc1F the results were TRAIL sens C8 5, SENP7 inh -1, SENP8 block-1 -7, SENP8 block-2 1 and SENP6 block -9.
For O=C(CNc1cccc2ccccc12)N/N=C/c1cccc(Oc2ccccc2)c1 the results were PPC-1+TRAIL kill 8, TRAIL sens C8 -8, SENP7 inh 25, SENP8 block-1 51*, SENP8 block-2 -261, SENP6 block 67*, SENP8 confirm 7, SENP6 confirm -3, SENP7 confirm -6, Casp3 select -4 and SENP luc ctr -4.
For CCc1ccc(N2CC(C(=O)OCC(=O)Nc3ccc(C#N)cc3)CC2=O)cc1 (stereo unspecified) the results were TRAIL sens C8 4, SENP7 inh 2, SENP8 block-1 -12, SENP8 block-2 9 and SENP6 block -4.
`O=Cc1nccc2ccccc12` gave TRAIL sens C8 10 and SENP8 block-2 -9.

Screening results from PubChem.
